This passage reports max response and outcome results from PubChem BioAssay (NCATS).

Results filed as inconclusive are left out. A number with no mark means an inactive call. Calls of active or inactive are those of the source. Calls follow the shape of the dose curve; as a rule, active = well fitted inhibition curve with a large enough effect; inconclusive = small, poorly fitted or top-dose-only effect; inactive = flat fitted curve, though single readings scatter.

For test [1], the system named is NIH3T3. Description: Cytotoxic Profiling of Annotated Libraries Using Quantitative High-Throughput Screening (AID 1296008). As to max response: % is scaled to controls: 0 for no effect and ±100 for the full control effect. Conditions: Five cell lines viability, CellTiter-Glo ATP luminescence, 48-72 h; max response: stronger effect = lower value. A digest of the protocol: (§1)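 Compounds were pin-transferred onto cells and incubated 48 or 72 hr at 37 degree Celsius, 95% humidity. CellTiter-Glo was added, plates sat 10 min at room temperature, then ATP-coupled luminescence was imaged as the viability read-out.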
Background: ATP-based viability assays read luminescence as a measure of living cells.

A further test concerns HACAT. Description: qHTS assay to identify novel small-molecules to repurpose for Merkel cell carcinoma treatment (AID 1296009). As to conditions: MCC and control cell lines, CellTiter-Glo viability, 72 h; at 44.8 µM (top of the series) unless noted. An outline of the steps: (§2)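 Luminescence from CellTiter-Glo, read 10 min after addition at room temperature, reported viability following a 72 hr, 37 degree celsius treatment with NPC or MIPE compounds in titration; values normalized to plate controls.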
On the technique in general: Quantitative high-throughput screening tests each substance at several concentrations.

Another test deals with HEK293T. Described as above. Conditions: MCC and control cell lines, CellTiter-Glo viability, 72 h; at 44.8 µM (top of the series) unless noted. A digest of the protocol: as §2
The next test has as its system KB-3-1. Description: Cytotoxic Profiling of Annotated Libraries Using Quantitative High-Throughput Screening (AID 1296008). As to max response: % is scaled to controls: 0 for no effect and ±100 for the full control effect. Conditions: Five cell lines viability, CellTiter-Glo ATP luminescence, 48-72 h; max response: stronger effect = lower value. An outline of the steps:
as §1

Test [2] relates to NIH3T3. Description: qHTS assay to identify novel small-molecules to repurpose for Merkel cell carcinoma treatment (AID 1296009). As to conditions: MCC and control cell lines, CellTiter-Glo viability, 72 h; at 44.8 µM (top of the series) unless noted. A digest of the protocol:
as §2

Another test relates to CRL-7250. Described as above. Conditions: MCC and control cell lines, CellTiter-Glo viability, 72 h; at 44.8 µM (top of the series) unless noted. An outline of the steps: as §2
Also: nearly all actives have a fitted effect of over 60% in size.

For `CCCCCCn1c(=O)c(C(=O)Nc2ccc(C(=O)OCCC)cc2)c(O)c2ccccc21`, in the test with NIH3T3 [1], the max response is 4.2%. For the same molecule, the outcome in the test with HACAT and in the test with HEK293T was “inactive [at 9.27 µM]” throughout.
Turning to `COC1C(O)C(C)OC(OC2C(CO)O[C@@H](O[C@@H]3CC4CCC5C(CC[C@]6(C)[C@@H](C7=CC(=O)OC7)CC[C@]56O)[C@@]4(C)[C@H](O)C3)C(O)C2O)C1O` (some centres not stated), the molecule was called inactive in the test with NIH3T3 [1].
Regarding `CCN1C[C@]2(COC(=O)c3ccccc3N3C(=O)C[C@H](C)C3=O)CC[C@H](OC)[C@@]34[C@@H]5C[C@H]6[C@H](OC)[C@@H]5[C@](O)(C[C@@H]6OC)[C@](O)([C@@H](OC)[C@H]23)[C@@H]14`, the molecule was classed as inactive in the test on KB-3-1, in the test with NIH3T3 [1] and in the test with NIH3T3 [2].
For the molecule `C[C@@H]1C(=O)O[C@H]2[C@H](O)[C@@]34[C@@H]5OC(=O)[C@@]3(O[C@@H]3OC(=O)[C@@H](O)[C@@]34[C@H](C(C)(C)C)[C@H]5O)[C@@]12O`, in the test on NIH3T3 [1], the molecule was classed as inactive. Moreover, the outcome in the test on HACAT was “inactive [at 17.4 µM]”.
Consider `CC(=O)OC12C(O)C(C)C3(O)C4C=C(C)C(=O)C4CC(CO)=CC3C1C2(C)C` (configuration not stated), for which the result with NIH3T3 [1] was inactive.
Consider `CCCN1CCO[C@H]2c3cc(O)ccc3OC[C@@H]21`, for which the call in the test on NIH3T3 [1], with CRL-7250 and in the test with HEK293T was inactive.
With `CC(=O)O[C@H]1C[C@@H](OC(C)=O)C(C)(C)C2C[C@@H](O)[C@]3(C)C(CC[C@@]4(C)[C@H](C5=CC(=O)OC5O)C[C@H]5O[C@]543)[C@]21C` (some centres not stated), the max response in the test with KB-3-1 was 6.85%. For the same molecule, in the test with NIH3T3 [1], the call was inactive. In addition, the outcome in the test with HEK293T and in the test with NIH3T3 [2] was “inactive [at 17.4 µM]” throughout.
